Measurements reported in PubChem BioAssay (NCI).
Compounds without any hit were thinned out: in the full panel of roughly 83,000, 20% have a hit.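 Single-dose data. Exposure time 48 hours. Values below 10 considered active.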 Unmarked numbers belong to inactive results. Calls of active or inactive are those of the source.

Key:
Experiment in all cases: NCI-60 one-dose screen, 48 h (100 = growth as untreated, 0 = no growth, -100 = all killed)
Details in all cases: 10 µM
HCT-15 colon = system: HCT-15 colon
HT29 colon = system: HT29 colon
SNB-75 CNS = system: SNB-75 CNS
SNB-19 CNS = system: SNB-19 CNS
U251 CNS = system: U251 CNS
PC-3 prostate = system: PC-3 prostate
SK-MEL-5 melanoma = system: SK-MEL-5 melanoma
UACC-62 melanoma = system: UACC-62 melanoma
LOX IMVI melanoma = system: LOX IMVI melanoma
SK-MEL-28 melanoma = system: SK-MEL-28 melanoma

Compound | growth (HCT-15 colon) | growth (HT29 colon) | growth (SNB-75 CNS) | growth (SNB-19 CNS) | growth (U251 CNS) | growth (PC-3 prostate) | growth (SK-MEL-5 melanoma) | growth (UACC-62 melanoma) | growth (LOX IMVI melanoma) | growth (SK-MEL-28 melanoma)
O=C(NO)c1ccc(CNC(=O)[C@H]2Cc3c([nH]c4ccccc34)[C@H](c3ccc(Cl)cc3)N2)cc1 | 30.5% | 21.5% | 39.6% | 15.5% | -4.01% (active) | 21.4% | -70.8% (active) | -49.8% (active) | -88.4% (active) | 1.81% (active)
COc1ccc(C2NC(=S)NC(C)=C2C(=O)OC(C)C)cc1OC (stereo not given) | 105% | 115% | 94.9% | 98.9% | 102% | 96% | 98.9% | 90.5% | 99.3% | 109%
CCOC(=O)C1=C(N)N(c2ccc(Cl)cc2)C2=C(C(=O)CC(C)(C)C2)C1c1ccc(N2CCOCC2)cc1 (stereo not given) | 92.5% | 104% | 109% | 91.2% | 88.2% | 92% | 80.3% | 82.8% | 115% | 105%
COc1cc(/C=C/C(=O)c2ccc(C(F)(F)F)cc2)ccc1Oc1nc(Nc2ccc(F)cc2)nc(N(C)C)n1 | 70% | 74.1% | 99.7% | 83% | 74.2% | 76% | 61.7% | 57.7% | 46.9% | 85.9%
CCN1CCN(Cc2ccc(NC(=O)c3cccc(-n4cc(-c5ccc(NC(C)=O)nc5)nn4)c3)cc2C(F)(F)F)CC1 | 83.9% | 61.7% | 104% | 122% | 86.6% | 112% | 87.3% | 82.4% | 72.4% | 53.3%
C=C(C)[C@@H]1CC[C@]2(C)[C@H](CC=C3[C@@H]4CC(C)(C)CC[C@]4(C(=O)N4CCOCC4)CC[C@]32C)[C@@]1(C)CCCN | -83.6% (active) | -91% (active) | -91.2% (active) | -93.7% (active) | -81.2% (active) | -79.8% (active) | -96.5% (active) | -93.8% (active) | -81.7% (active) | -97% (active)
O=C(CNc1nc(-c2ccccc2)cs1)Nc1cccc(Cl)c1 | 5.51% (active) | 32.1% | 50.2% | 51% | 26.9% | 18.9% | 35.5% | 19.8% | 7.96% (active) | 42.8%
CC1=C(c2cc(-c3ccc(Cl)cc3)c(C#N)c(N)n2)C(c2ccccc2)NC(=S)N1 (stereo not given) | 10.9% | 24.7% | 36.5% | 75.4% | 38.8% | 49.8% | 58.1% | 62.7% | -49.2% (active) | 57.7%
O=C1CCC(N2Cc3c(NCc4ccc(-c5ccccc5)cc4)cccc3C2=O)C(=O)N1 (stereo not given) | 36.4% | 109% | 85.9% | 56.2% | 49.6% | 50.4% | 67.3% | 75.5% | 80.5% | 91.4%
Clc1cccc(N/N=C/c2c[nH]c3ccccc23)n1 | 18.9% | 30.4% | 15.5% | 43.2% | 34.7% | 25.2% | 41.7% | 55.1% | 17.9% | 79.8%
Brc1ccc(/C=C/c2n(Cc3ccc4ccccc4c3)c3ccccc3[n+]2Cc2ccc3ccccc3c2)cc1 | 7.22% (active) | -87% (active) | -84.3% (active) | -45.9% (active) | -88.9% (active) | -79.1% (active) | -99.2% (active) | -81.9% (active) | -100% (active) | -93.1% (active)
O=C1Nc2ccc(Cl)cc2/C1=C/c1ccc(OCc2ccc(Br)cc2F)cc1 | 45.7% | 40.5% | 18.3% | 23% | -5.75% (active) | 41.4% | 32.6% | 32.5% | 7.62% (active) | 63.7%
COc1ccc2c(c1)N=C(C(=O)O)/C2=C/c1sc(Nc2ccc(O)cc2)nc1O | 53.9% | 95.9% | 67.2% | 70.1% | 67.7% | 76% | 83% | 42.9% | 49.2% | 80.5%
